# Only some compounds are listed: those with a hit (about 2.4% of all), similar ones and a draw of the others.
# M1 PAM parental: nonselective calcium activators in parental CHO-K1 cells, primary screen, counter-screen for M1 PAM project, cell-based, Fluo-8 calcium fluorescence, full deck, 1536-well | ATP EC20; 0% at ATP EC20, 100% at ATP max | activation, % at 3 µM | actives 0.02% (n = 360,000) | AID 602247, 2012;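 active means activation above the run cutoff, the mean activation of all test compounds plus 3 SD, cut at about 40% in these data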;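 further: peak over basal fluorescence ratio in a 140 s read after ATP addition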
# CHRM1 agonist: human M1 muscarinic receptor agonists, primary screen, Fluo-8 calcium fluorescence, CHO-K1 cells, HTS | activation, % at 3 µM | CHO-K1 hM1, agonist mode; 0% DMSO, 100% acetylcholine EC100 | actives 0.33% (n = 360,000);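 active means activation above the run's mean compound activation plus 3 SD, cut at about 16% in these data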;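 further: peak over basal fluorescence ratio within a 140 s kinetic read after compound addition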
# Target sequence (P11229 whole entry, looked up): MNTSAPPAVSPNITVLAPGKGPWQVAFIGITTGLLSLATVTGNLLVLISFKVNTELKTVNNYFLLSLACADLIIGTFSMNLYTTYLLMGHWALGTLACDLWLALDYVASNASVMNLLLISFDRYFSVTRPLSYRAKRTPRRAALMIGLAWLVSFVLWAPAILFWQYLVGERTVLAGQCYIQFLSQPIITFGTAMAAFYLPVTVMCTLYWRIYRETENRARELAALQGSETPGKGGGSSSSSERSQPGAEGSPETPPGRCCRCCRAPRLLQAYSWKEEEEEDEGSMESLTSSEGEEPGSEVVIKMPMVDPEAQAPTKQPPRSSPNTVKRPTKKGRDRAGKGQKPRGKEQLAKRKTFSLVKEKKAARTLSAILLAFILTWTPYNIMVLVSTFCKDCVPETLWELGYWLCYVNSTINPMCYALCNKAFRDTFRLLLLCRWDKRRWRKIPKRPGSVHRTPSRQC
# CHRM1 antagonist: human M1 muscarinic receptor antagonists, primary screen, CHO-K1 cells, Fluo-8 calcium fluorescence, 1536-well | Muscarinic acetylcholine receptor M1 (Homo sapiens), P11229 | CHO-K1 hM1, ACh EC80 antagonist | inhibition, % at 3 µM | actives 1.3% (n = 360,000) | AID 588852, 2011;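 active means percent inhibition above its own plate's cutoff, namely the mean of that plate's compound wells plus 3 SD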;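 further: peak over basal fluorescence ratio during 140 s after agonist addition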
# CHO-K1 Ca antag: M1 antagonist counterscreen hit in parental CHO-K1 cells; ATP-induced calcium, Fluo-8 fluorescence; inhibition, % at 3 µM; actives 0.6% (n = 360,000);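 active means inhibition above a per-plate cutoff, the plate's mean sample inhibition plus 3 SD, cut at about 24% in these data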
# M1 PAM: human M1 muscarinic receptor positive allosteric modulators, primary screen, CHO-K1 cells, Fluo-8 calcium fluorescence, 1536-well | Muscarinic acetylcholine receptor M1 (Homo sapiens), P11229 | CHO-K1 hM1, ACh EC20; 0% = ACh EC20, 100% = maximal ACh | activation, % at 3 µM | actives 0.088% (n = 360,000) | AID 588819, 2011; in the data active means activation above about 19%, passing the limit was not always enough
# CHO-K1 Ca ag: counter-screen for M1 agonists: effect in parental CHO-K1 cells; AID 602248, 2012; actives 0.48% (n = 360,000); activation, % at 3 µM; Fluo-8 calcium fluorescence; scaled to maximal ATP response, vehicle zero; in the data active means activation above about 15%;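 further: untransfected CHO-K1 host cells lacking M1 receptor as counterscreen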
# Numbers stand for hits; n = inactive.
SMILES,M1 PAM parental,CHRM1 agonist,CHRM1 antagonist,CHO-K1 Ca antag,M1 PAM,CHO-K1 Ca ag
CC(=O)N1CCN(C(=O)/C(C#N)=C/c2ccc3c(c2)OCO3)CC1,n,n,n,n,33.7,n
COc1ccccc1/C=C/CN1CCC(Oc2ccc(C(=O)N3CCCC3)cc2)CC1,n,n,73,26,n,n
Cc1c(C(=O)OCC(=O)NCc2ccco2)oc2ccccc12,n,n,n,n,n,n
COc1ccc(-n2nc(C(=O)NCC(=O)NCCCN3CCC(C)CC3)c3ccccc3c2=O)cc1Cl,n,n,n,n,n,n
CCOc1ccc(/C=C/C(=O)OC(C)C(=O)NC2CCCCC2C)cc1OC (stereo not drawn),n,n,n,n,n,n
O=C(NCc1cccs1)C1Cc2c(-c3ccc(Cl)cc3)ccnc2O1 (stereo not drawn),n,n,n,n,n,n
Cc1c(CC(=O)O)c(=O)oc2cc(OCc3ccc(Cl)cc3)ccc12,n,n,n,n,n,n
COc1cccc(NC(=O)COC(=O)c2c(C)nn(-c3ccccc3)c2C)c1,n,n,n,n,n,n
CCC(C(=O)NCCc1c[nH]c2ccc(C)cc12)c1ccccc1 (stereo not drawn),n,n,n,n,n,n
O=C(Nc1cccc(C(F)(F)F)c1)Oc1ccc(Cl)c2cccnc12,n,n,42.2,35.6,n,15.5
O=C1COc2ccc(S(=O)(=O)Nc3ccc(F)cc3)cc2N1,n,n,n,n,n,n
O=C(NNC(=O)c1ccncc1)Nc1ccc(N=Nc2ccccc2)cc1,n,18,n,n,n,n
CNC(=O)/C(C#N)=C/c1ccc(-c2ccccc2[N+](=O)[O-])o1,n,n,n,27,n,n
O=c1oc2ccccc2c(Nc2ccc(Cl)cc2)c1[N+](=O)[O-],n,n,n,n,n,n
CCCCNc1c(-c2ccc(SC(C)CC)c(OC)c2)nc2ccc(C)cn12 (stereo not drawn),n,n,44,n,n,n
O=C(CN1C(=O)CCC1=O)Nc1nc2c(F)cc(F)cc2s1,n,n,n,n,n,n
COc1ccc(COn2nnc3ccc(S(=O)(=O)N4CCOCC4)cc32)cc1F,n,n,n,n,n,n
CCN(CC)c1ccc(CNc2nnnn2C)cc1,n,n,60.4,n,n,n
COc1ccc(S(=O)(=O)NCCSCc2ccco2)cc1Cl,n,n,n,n,22.5,n
Cc1ccccc1N(C(=O)c1snc(C(N)=O)c1N)C(C(=O)NCc1ccccc1)c1ccc(O)cc1 (stereo not drawn),n,n,n,n,n,n
CC(C)(C)[C@@H]1COC(=O)[C@@H](Cc2ccc(F)cc2)C/C=C\C[C@H](CC(=O)N(CCO)Cc2ccccc2)C(=O)N1,n,n,n,n,n,n
Oc1ccccc1N1CCN(C(=S)Nc2ccc(SC(F)F)cc2)CC1,n,n,n,n,n,n
CC(C)NC(=O)N(C)C[C@H]1OCc2cnnn2CCCC(=O)N([C@H](C)CO)C[C@H]1C,n,n,n,n,n,n
CC(C)(C)C(=O)OC/C(N)=N/OC(=O)c1ccc(Cl)cc1,n,n,n,n,n,16.4
O=C(Nc1ccccc1-c1ccccc1)NC1CCN(CC(=O)N2CCOCC2)CC1,n,n,35.2,n,n,n
SMILES,M1 PAM parental,CHRM1 agonist,CHRM1 antagonist,CHO-K1 Ca antag,M1 PAM,CHO-K1 Ca ag
C=CC[C@@H](CC(=O)N(CCO)Cc1ccccc1)C(=O)NC[C@H](OC(=O)[C@@H](CC=C)Cc1ccc(F)cc1)c1ccccc1,n,n,34,n,n,n
CC1(C)CC(NC(=O)c2cc(S(=O)(=O)N3CCOCC3)c(Cl)cc2Cl)CC(C)(C)N1,n,n,n,n,31,n
C=CCc1ccc(OCCCCCN2CCOCC2)c(OC)c1,n,n,46,n,n,n
O=S(=O)(c1cccc2cccnc12)N1CCOCC1,n,n,n,n,n,n
CC(C)(C)n1nc2c(c1NC(=O)c1ccc(Cl)c([N+](=O)[O-])c1)CS(=O)(=O)C2,n,n,n,n,n,n
Cc1ccc(NC(Cc2cc(C)no2)c2ccccc2)cc1 (stereo not drawn),46,n,n,n,n,n
Cc1ccccc1S(=O)(=O)N1C[C@H]2CON(C)[C@H]2C[C@H]1c1cccc(-c2ccccc2)c1,n,n,n,n,n,n
CCCC(C(=O)NC(C)(C)CC)N(Cc1ccco1)C(=O)CNS(=O)(=O)c1ccccc1 (stereo not drawn),n,n,n,n,n,n
CC(C)(C)OC(=O)NCc1ccc(NC(=O)c2nc[nH]c2C(=O)NCCNC(=O)c2[nH]cnc2C(=O)Nc2ccc(CNC(=O)OC(C)(C)C)cc2)cc1,n,n,n,n,n,n
Clc1cnc(Nc2cccnc2)c(Cl)c1,n,n,n,n,n,n
Cn1c(SCC(=O)NN2C(=O)NC(C)(c3ccccc3)C2=O)nnc1-c1ccncc1 (stereo not drawn),n,n,n,n,n,n
COc1ccc(-c2csc(NC(=O)C3CCN(c4ncnc5sc(C)c(C)c45)CC3)n2)cc1OC,n,n,46,n,n,n
NCCCC(=O)N1c2ccccc2Sc2ccccc21,n,n,93.7,n,n,n
CN1CCN(C=Nc2nc3ccccc3nc2N2CCCC2)CC1,n,n,34.2,n,n,n
O=C(Nc1ccc(OC(F)(F)F)cc1)N1CCc2nc(NCc3cccc(Oc4ccccc4)c3)ncc2C1,n,n,43.0,n,n,n
COc1cc(OC)c(OC)cc1CNC(=O)c1cccc(S(=O)(=O)N2CCc3ccccc3C2)c1,n,n,36,n,n,n
CC(=O)Nc1ccc(C(=O)OCCCOC(=O)c2ccc(NC(C)=O)cc2)cc1,n,n,n,n,n,n
COc1cc(/C=C/C(O)=C/C(=O)/C=C/c2ccc(O)cc2)ccc1O,n,18,39,n,n,17
C=C1CC(C(=O)N/N=C/c2ccc(O)cc2)C1,n,n,n,25.1,n,n
Cc1ccc(CN2CCC(CNC(=O)C3CCCN(c4ncnc5c4nc4n5CCCCC4)C3)CC2)cc1 (stereo not drawn),n,n,97.3,n,n,n
CC(C)(C)Nc1nc2nonc2nc1NC(C)(C)C,n,n,n,n,n,16
COc1ccc(NC(=O)Nc2cccc3[nH]c([C@@H]4O[C@H](CO)[C@@H](O)[C@H](O)[C@H]4O)nc23)cc1OC1CCCC1,n,n,n,n,n,n
CCOC(=O)C1CCCN(c2c(C(=O)c3ccccc3)cnc3ccc(OC)cc23)C1 (stereo not drawn),61,62,51,n,n,n
CC1=CC2=NC(=O)/C(=C/c3coc4ccc(Cl)cc4c3=O)C(=N)N2O1,n,29.4,n,27.3,n,56.1

# Screens (PubChem BioAssay)
